Laboratory results published in PubChem BioAssay AID1851 (National Center for Advancing Translational Sciences (NCATS), 2009).
Hit rate of the full screen: of about 16,000 compounds, about 5,700 (36%) were called active. Another 24% or so got no clear call; they are omitted. The call rests on the fitted dose curve; in most records, active means well fitted curve in the direction sought with a large enough effect; inconclusive means small, poorly fitted or top-dose-only effect, or effect the other way; inactive means no such curve, though single readings can be large or run the other way. The list shows a part of the results.

These molecules were tested against Cytochrome P450 1A2 (Homo sapiens) (UniProt P05177) (assay: Cytochrome panel assay with activity outcomes). Conditions: recombinant CYP, pro-luciferin dealkylation, luminescence, p450-cyp1a2; series mostly up to 57.1 µM; activity, negative = inhibition: at the top concentration.
Chain of Cytochrome P450 1A2 (Homo sapiens) (P05177 whole entry, looked up): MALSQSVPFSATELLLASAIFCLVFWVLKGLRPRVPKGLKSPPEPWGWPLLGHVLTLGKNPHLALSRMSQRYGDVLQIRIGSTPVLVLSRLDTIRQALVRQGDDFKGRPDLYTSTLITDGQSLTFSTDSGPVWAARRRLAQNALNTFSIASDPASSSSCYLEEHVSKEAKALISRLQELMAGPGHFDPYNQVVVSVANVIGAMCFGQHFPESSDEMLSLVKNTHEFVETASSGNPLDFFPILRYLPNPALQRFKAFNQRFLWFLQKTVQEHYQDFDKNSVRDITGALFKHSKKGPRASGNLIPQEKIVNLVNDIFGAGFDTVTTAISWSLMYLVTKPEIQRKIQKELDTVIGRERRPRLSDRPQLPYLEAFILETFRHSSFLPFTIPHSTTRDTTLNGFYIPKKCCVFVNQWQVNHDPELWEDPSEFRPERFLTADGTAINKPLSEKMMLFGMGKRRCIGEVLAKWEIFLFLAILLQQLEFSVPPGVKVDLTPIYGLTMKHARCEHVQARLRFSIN
On the % scale 0 is the no-effect control and ±100 the full control effect.

Row | Compound | AC50 | activity, negative = inhibition
1 | C#C[C@]1(O)CC[C@@H]2[C@H]3CCc4cc(OC)ccc4[C@@H]3CC[C@@]21C | 501 nM (active) | –
2 | Nc1ccc(Nc2ccccc2)cc1 | 12600 nM (active) | –
3 | CCOC(=O)N/N=C1/C[C@@H](O)[C@@H](O)[C@@H]2[C@@H]3C(=O)N(Cc4ccccc4)C(=O)[C@H]3CC[C@H]12 | – | -4.78% [at 11.4 µM] (inactive)
4 | C[C@@H](Cc1cccc(C(F)(F)F)c1)NCCOC(=O)c1ccccc1 | 794 nM (active) | –
5 | O=C(COc1ccc2ccccc2c1)N1CCN(C(=O)c2cccnc2)CC1 | – | -16% (inactive)
6 | O=C(Cn1cc(C(=O)c2ccco2)c2ccccc21)NCc1ccco1 | 11200 nM (active) | –
7 | CCNC(=S)NNC(=O)c1cc(CC(C)C)nc2ccccc12 | – | -18.6% (inactive)
8 | Cn1c(N)c(N=Nc2ccc(S(N)(=O)=O)cc2)c(=O)n(C)c1=O | – | -12.8% [at 2.29 µM] (inactive)
9 | C/C(CC(=O)NCCCN1CCOCC1)=N\NC(=O)COc1ccc(Cl)cc1 | 2510 nM (active) | –
10 | Cc1ccc(/C=N/NC(=O)C2CCN(Cc3ccc(F)cc3Cl)CC2)o1 | – | -26% (inactive)
11 | COc1ccc(CNC(=O)Cc2csc(Nc3nc(=S)[nH]c4ccccc34)n2)cc1 | 4470 nM (active) | –
12 | CC(Cc1ccccc1)NC(=O)CSc1nc2nc3c(cc2c(=O)n1-c1ccccc1)COC(C)(C)C3 (configuration not stated) | – | -3.43% (inactive)
13 | O=C(N/N=C/c1ccc(O)cc1)c1ccc(COc2cc(Cl)ccc2Cl)o1 | 4470 nM (active) | –
14 | COc1cccc(-c2nc(NCc3ccccc3)c3ccccc3n2)c1 | 3160 nM (active) | –
15 | COC(=O)c1cc(=O)n(C2CC2)c(=NC2CC2)s1 | 2000 nM (active) | –
16 | COc1cccc(-c2ccc3ncnc(NCc4cnc(C)cn4)c3c2)c1 | 2510 nM (active) | –
17 | CON/C=C(\C=Nc1ccccc1)c1ncc(C(F)(F)F)cc1Cl | 2240 nM (active) | –
18 | O=[N+]([O-])c1cccc2cn[nH]c12 | 2510 nM (active) | –
19 | CCN(c1nc(N)c(C(=O)N=C(N)N)nc1Cl)C(C)C | 2000 nM (active) | –
20 | CC1Cc2ccccc2N1C(=O)CN1C(=O)COc2ccccc21 (configuration not stated) | – | -14.8% (inactive)
21 | COc1cccc(-c2nc(NCc3ccccc3OC)c3ccccc3n2)c1 | 631 nM (active) | –
22 | C#CCn1c(S(=O)(=O)Cc2ccc(OC)cc2)nc(-c2ccccc2)c1-c1ccccc1 | – | -22.5% (inactive)
23 | CCC(=O)NC(Nc1sc2c(c1C(=O)OC)CCCC2)(C(F)(F)F)C(F)(F)F | – | -5.11% (inactive)
24 | CCOc1ccc(-c2nnn(CC(=O)Nc3cc(OC)ccc3OC)n2)cc1OCC | – | -12.8% (inactive)

Row | Compound | AC50 | activity, negative = inhibition
25 | O=C(c1ccc(COc2ccc(F)cc2)o1)n1cccn1 | 10000 nM (active) | –
26 | O=C(CCCCn1c(=O)c2ccccc2n(CC(=O)NC2CCCC2)c1=O)NC1CCCC1 | – | -2.45% (inactive)
27 | CCn1ccc(C(=O)NC2=C(C#N)CCC2)n1 | 6310 nM (active) | –
28 | COc1ccc(O[C@H]2C=C[C@@H](c3ccccc3)O[C@H]2COC(=O)CC/C(C)=N/OCC[C@@H]2C=C[C@H](OC(C)=O)[C@H](COC(C)=O)O2)cc1 | – | -2.16% [at 11.4 µM] (inactive)
29 | CCOC(=O)C1=C(O)C(=O)N(Cc2ccccc2)C1 | 1000 nM (active) | –
30 | Cc1ccc(C(c2nnnn2C2CCCC2)N2CCN3CCCC3C2)cc1 (configuration not stated) | – | 1.2% (inactive)
31 | Cc1cccn2c(=O)c(/C=N/O)c(N3CCCC3)nc12 | 891 nM (active) | –
32 | COc1ccc(NC(=O)N2CCCC3(CCN(S(=O)(=O)c4ccccc4)CC3)C2)cc1 | – | -19.8% (inactive)
33 | COC(=O)N1CCC2(CCCN(Cc3ccccc3OC)C2)CC1 | – | -13.1% (inactive)
34 | O=C(O)CCCCCNC(=O)c1ccccc1Br | – | 1.98% (inactive)
35 | Cc1cc(SC(C)C(=O)Nc2c(C)n(C)n(-c3ccccc3)c2=O)nc2ccccc12 (configuration not stated) | 1000 nM (active) | –
36 | Cc1cc(C)n2nc(SCc3cc(=O)oc4ccc5ccccc5c34)nc2n1 | 5620 nM (active) | –
37 | Cn1c(C(=O)Nc2ccccc2)cc2sccc21 | 8910 nM (active) | –
38 | C/C(=N\NC(=O)c1ccc(Cl)cc1)c1cccc(NC(=O)C(C)C)c1 | 3550 nM (active) | –
39 | COC(=O)C/C=C\[C@@H](C)[C@@H](CO)NS(=O)(=O)c1ccc(C)cc1 | – | -0.334% [at 11.4 µM] (inactive)
40 | COc1ccc(O[C@H]2C=C[C@@H](c3ccccc3)O[C@@H]2CO/N=C(\C)CCN2CCc3nc(-c4ccccc4)c(-c4ccccc4)cc3C2)cc1 | – | -6.98% [at 11.4 µM] (inactive)
41 | NC(=O)C1(NC(=O)[C@@H]2CC3(CC(c4cccc(NC(=O)c5cc([N+](=O)[O-])cc([N+](=O)[O-])c5)c4)=NO3)CN2C(=O)c2ccccc2)CC1 (some centres not stated) | – | -6.89% (inactive)
42 | COc1ccc(Oc2ncc3nc(CCc4ccccc4)c(=O)n(C4CC4)c3n2)cc1 | 12600 nM (active) | –
43 | CCCS(=O)(=O)N1CCCC(C(=O)N2CCN(C(=O)OCC)CC2)C1 (configuration not stated) | 10000 nM (active) | –
44 | Cc1ccc(N(C(C)C(=O)Nc2cc(Cl)ccc2Oc2ccccc2)S(C)(=O)=O)cc1 (configuration not stated) | – | -16.4% (inactive)
45 | CC[C@@H](c1ccccc1)n1c(=O)n2n(c1=O)[C@H]1[C@H](O)[C@H]3O[C@@H]3/C(=N/OCc3ccccc3)[C@@H]1CC2 | – | -0.045% [at 11.4 µM] (inactive)
46 | COc1ccccc1-c1cc(C(F)(F)F)nc(S(=O)(=O)CCCC(=O)NC(C)C)n1 | 2000 nM (active) | –
47 | COC(=O)[C@H](C)NC(=O)C/C=C\[C@@H](C)[C@H]1C=C[C@H](O)[C@@H](CO)O1 | – | -5.17% [at 11.4 µM] (inactive)
